Data on 21 compounds can be found in PubChem BioAssay (EPA / NIEHS).

Results filed as inconclusive are left out. The source made the active and inactive calls. How the source made its calls: active means hit-call score of the fitted dose curve at least 0.9, where 1 is the maximum; inconclusive means response in the unintended direction; inactive means score below 0.9.

The nature of this assay: STM_H9_NormalizedViability: Cytotoxicity Assessment at 120 hours in the Stemina devTOX quickPredict H9 human embryonic stem cell (hESC)-based Assay (AID 2283784). The method, then: STM_H9_viability utilizes undifferentiated H9 cells to measure cell viability.STM_H9_NormalizedViability is a component calculated in the STM_H9_viability assay. It measures cell viability using background corrected relative fluorescence units (RFU) value from the CellTiterFluor Assay normalized to the value of the 0.1% DMSO neutral control treatment (by 96-well plate)Data from the assay component STM_H9_Viability was analyzed at the assay endpoint STM_H9_Viability_Norm in the positive analysis fitting direction relative to DMSO as the negative control and baseline of activity. Using a type of viability reporter, loss-of-signal activity can be used to understand viability.
H9 hESCs maintained in a pluripotent state were exposed to test compound for 72h with chemical replenishment with media replacement every 24h. Cell-conditioned media from the final 24-h treatment period was collected for analysis of the targeted biomarker, and cell viability of the corresponding cell layer was assessed. The chemical library was tested in blinded fashion. Each test plate included 1uM Methotrexate (MTX; Selleck Chemicals, Houston, Texas) as a positive reference, 5 nM MTX as a negative reference, 0.1% DMSO as the neutral (vehicle) control, and sample-level media blanks.H9 cell-conditioned media from the final 24-h treatment period was collected for analysis of the targeted biomarker and cell viability was measured from the corresponding cell layer. Cell viability was measured using the CellTiter-Fluor assay (Promega, Madison, Wisconsin) based on proteolytic cleavage of a substrate to fluorescent signal proportional to the number of living cells. The cell viability Relative Fluorescence Unit (RFU) was background corrected and normalized to mean RFU of the neutral control (0.1% DMSO). The collected H9-cell-conditioned media samples were processed for targeted biomarker analysis as described (Palmer et al., 2013). Briefly, spent media samples were deproteinized (40% acetonitrile) and processed for UPLC-HRMS. Data acquisition was performed using 4 separate UPLC-HRMS systems, consisting of an Agilent 1290 Infinity LC system (Agilent Technologies) interfaced with an Agilent high-resolution mass spectrometer (models G6520A, G6520B, G6530A, and G6224A). A Waters Acquity UPLC BEH Amide column (2.1mm x 50mm, 1.7lm particle size; Waters, Milford, Massachusetts) maintained at 40C was applied for separation of metabolites using a 6.5min solvent gradient with 0.1% formic acid in water and 0.1% formic acid in acetonitrile (1.0ml/min flow rate). Data were acquired using MassHunter Acquisition software (version B 04.00, Agilent Technologies). The extracted ion chromatogram (EIC) areas for ORN, CYSS, and their respective spike-in C13-standards were determined using the Agilent MassHunter Quantitative Analysis software, version B.05.00 or newer (Agilent Technologies), and data were normalized as described in Palmer et al. (2017).
For `Cc1nc(-c2ccc3c(c2)CCN(CCC2CCC(NC(=O)/C=C/c4ccc(F)cc4)CC2)CC3)no1` (stereo unspecified), the result was inactive.

For `CC1=C(/C=C/C(C)=C/C=C/C(C)=C/CO)C(C)(C)CCC1`, the result was inactive.

For `Oc1ccc2ccccc2c1N=Nc1ccccc1`, the AC50 was 992 nM (active). For `OC[C@@H](O)[C@@H](O)[C@H](O)[C@H](O)CO`, the result was inactive.

Turning to `Nc1ccccc1N`, the AC50 was 2010 nM (active). Same read-out and setting: the value for `COc1ccc2c(c1)c(CC(=O)O)c(C)n2C(=O)c1ccc(Cl)cc1` was 78100 nM (active). For the compound `Cc1c(C(=O)O)c(O)cc2c1C(=O)c1c(O)c([C@@H]3O[C@H](CO)[C@@H](O)[C@H](O)[C@H]3O)c(O)c(O)c1C2=O`, the result was inactive. Same read-out and setting: the value for `CCCCC(CC)COC(=O)CC(C(=O)OCC(CC)CCCC)S(=O)(=O)O` (stereo unspecified) was “inactive”; that for `O=c1c(O)c(-c2ccc(O)c(O)c2)oc2cc(O)cc(O)c12` was “inactive”; that for `Cc1oc(-c2ccccc2)nc1CCOc1cccc2c1ccn2CCC(=O)O` was “inactive”. For the compound `O=c1[nH]cc(F)c(=O)[nH]1`, the AC50 is 3170 nM (active). Turning to `COc1ccc(S(=O)(=O)N2C(=O)[C@@](c3ccccc3OC)(N3C[C@H](O)C[C@H]3C(=O)N(C)C)c3cc(Cl)ccc32)c(OC)c1`, the outcome was inactive. Still for that read-out and setting: in the case of `Cc1cc(NC(=O)C(=O)O)cc(C)c1Oc1ccc(O)c2c1CCC2` it was “inactive”; in that of `COC(=O)c1ccc(O)cc1`, “inactive”. Still for that read-out and setting: in the case of `CCCCc1ccc2c(n1)[C@@H](c1ccc(OC)cc1C[C@H](C)C(=O)O)[C@H](C(=O)O)[C@H]2c1ccc2c(c1)OCO2` it was “inactive”; in that of `CN1CCN(Cc2cc(-c3ccc4[nH]c(=O)oc4c3)co2)[C@@H](c2ccc(F)cc2)C1`, “inactive”; in that of `Cc1cccc(Nc2cc(Cl)nc(SCC(=O)O)n2)c1C`, “inactive”. The same measure, in the same setting: the value for `C=CCOC(=O)c1ccccc1C(=O)OCC=C` was “inactive”; that for `CCCc1cc(=O)[nH]c(=S)[nH]1` was “inactive”; that for `COCCOCCOC` was “inactive”. As to `CC(CO)OC(C)CO` (stereo unspecified) (tested in a mixture with another compound), the outcome was inactive.

As usually defined, the AC50 is the concentration giving half of the maximal activity seen.
